Results taken from PubChem BioAssay AID777 (Sanford-Burnham Center for Chemical Genomics, 2007).
The campaign covered roughly 96,000 compounds. About 19,000 (20%) were called active.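 How the source made its calls: active means blocking of liver enzyme CYP2C9 beyond about 50% at 5 µM (limit read from the data); inactive means the rest.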 Only a sample is shown.

target: Cytochrome P450 2C9 (Homo sapiens) (UniProt P11712); assay: blockers of cytochrome P450 2C9 activity – biochemical, luminescence, ADME assay, primary screen (AID 777); details: CYP2C9 Supersomes, luciferin-H conversion, at 5 µM, hits give high values
Sequence (P11712 whole entry, looked up): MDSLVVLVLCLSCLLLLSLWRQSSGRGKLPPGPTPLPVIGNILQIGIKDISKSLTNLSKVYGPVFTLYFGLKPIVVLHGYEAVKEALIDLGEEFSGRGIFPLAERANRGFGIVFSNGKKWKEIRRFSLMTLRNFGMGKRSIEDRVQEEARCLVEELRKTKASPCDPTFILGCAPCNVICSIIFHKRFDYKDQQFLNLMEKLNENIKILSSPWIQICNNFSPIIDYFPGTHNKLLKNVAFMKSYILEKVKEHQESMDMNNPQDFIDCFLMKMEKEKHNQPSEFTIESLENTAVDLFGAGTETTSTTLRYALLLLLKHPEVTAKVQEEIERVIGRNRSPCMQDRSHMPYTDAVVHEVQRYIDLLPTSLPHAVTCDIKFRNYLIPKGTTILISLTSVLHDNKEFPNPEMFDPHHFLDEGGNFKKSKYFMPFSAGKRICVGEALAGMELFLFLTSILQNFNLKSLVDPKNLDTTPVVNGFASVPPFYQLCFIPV

| Structure (SMILES) | inhibition |
| --- | --- |
| COc1ccc(-c2nnc(SCC(=O)c3ccco3)n2-c2ccccc2)cc1 | -14.6% (inactive) |
| COc1ccc(CCNS(=O)(=O)c2ccc(C(=O)NCc3ccco3)cc2)cc1OC | 71.8% (active) |
| COCCCNC(=O)CN1CCN(Cc2ccccc2Cl)C1=O | -16.9% (inactive) |
| CCOC(=O)c1c(N)sc(C(C)=O)c1C | 25.8% (inactive) |
| CC(=O)N1CSCC1C(=O)O (configuration not stated) | 6.7% (inactive) |
| N#CCSc1nc2ccccc2c(=O)n1-c1ccccc1 | 30.4% (inactive) |
| COc1ccc(-c2nn(C)c(=O)c3ccccc23)cc1NC(=O)COc1ccccc1 | 27.9% (inactive) |
| Cc1nnc(SCC(N)=O)n1CC1CCCO1 (configuration not stated) | 0.5% (inactive) |
| Cc1cc(=O)n(C)c(=O)n1CCCNc1ccccc1 | 11.2% (inactive) |
| Cc1nn(C)cc1/C=N/NC(=O)c1sc2ccccc2c1Cl | 23.6% (inactive) |
| CCS(=O)(=O)n1nc(-c2ccc(OC)cc2)nc1SC | 42.2% (inactive) |
| Cc1ccc(CNC(=O)C2CC(c3ccccc3[N+](=O)[O-])=NO2)o1 (configuration not stated) | -18.8% (inactive) |
| COC(=O)Cc1c(C)c2ccc(OCC(=O)NCc3ccc4c(c3)OCO4)cc2oc1=O | 36.1% (inactive) |
| CCOc1cc(C2C(C(=O)OC)=CN(C3CCCC3)C=C2C(=O)OC)cc(Br)c1O | -9.6% (inactive) |
| CCNC(=S)Nc1cccc(Cl)c1C | 16% (inactive) |
| C/C(=N\NC(=O)Cc1ccc(Cl)cc1)c1ccccn1 | 32.4% (inactive) |
| Cc1cc(=O)[nH]c(SCC(N)=O)c1C#N | 1.6% (inactive) |
| O=C(COC(=O)CCC(=O)c1cccs1)NCc1ccco1 | 2.9% (inactive) |
| CCOC(=O)c1c(C)nc(-c2ccccc2)nc1NC(=O)C(C)C | 23% (inactive) |
| Cc1cc2nnc(SCC(=O)N3CCN(c4ccccc4)CC3)n2c(N)n1 | 7.8% (inactive) |
| O=C(CSc1nc2cc3c(cc2c(=O)n1CCC1=CCCCC1)OCO3)NCc1ccco1 | 8.9% (inactive) |

| Structure (SMILES) | inhibition |
| --- | --- |
| Cc1nn(CC(=O)Nc2ccc3c(c2)nc(CN2CCCCC2)n3C)c(=O)c2ccccc12 | 16.1% (inactive) |
| CCOC(=O)c1c(NC(=O)CSc2nnc(Cc3csc(N)n3)n2C)sc(C)c1C | 30.2% (inactive) |
| Cc1cc(NC(=O)Cn2nc(C(F)(F)F)c3c2CCCC3)no1 | 14.9% (inactive) |
| CCOC(=O)C1CCN(C(=O)Cn2cc(C#N)c3ccccc32)CC1 | -6.6% (inactive) |
| COc1cc(C2CC(=O)N3CN(Cc4ccccc4)CSC3=C2C#N)ccc1OCc1ccccc1 (configuration not stated) | 86.4% (active) |
| O=C(CN1CCSCC1)N/N=C/c1ccc(F)cc1 | 17.1% (inactive) |
| Cc1cc(C)cc(NS(=O)(=O)c2ccc(Oc3ncc(C(F)(F)F)cc3Cl)cc2)c1 | 47.2% (inactive) |
| Nc1ccc(Oc2ccc(Cl)cc2)cc1 | 22.5% (inactive) |
| CCOc1ccc(NC(=O)CN(C)CC(=O)Nc2cccc(Cl)c2C)cc1OCC | 56.1% (active) |
| Cn1c(=O)n(C)c2cc(CNc3ccc(N4CCOCC4)c(C(=O)O)c3)ccc21 | -13.6% (inactive) |
| Cc1ccc(-n2c(SCC(=O)Nc3ccc4c(c3)OCO4)nnc2-c2ccoc2C)cc1 | -13.4% (inactive) |
| Cc1ccc(C(=O)O)cc1S(=O)(=O)NCC1CCCO1 (configuration not stated) | 5.8% (inactive) |
| Cc1ccc(S(=O)(=O)Nc2nc3ccccc3nc2N2CCc3ccccc3C2)cc1 | 96% (active) |
| Cc1nc2ccc(NC(=O)N3CCC(c4ccccc4)C3)cc2nc1C (configuration not stated) | 51.4% (active) |
| N#Cc1nc(COc2ccc(Cl)cc2)oc1N1CCCC1 | 39.8% (inactive) |
| O=C(c1ccc(O)cc1)c1ccc(C(=O)O)c(C(=O)O)c1 | -15.8% (inactive) |
| Cc1cc(N2CCCC2)n2nc(C)c(-c3ccccc3)c2n1 | -22.5% (inactive) |
| CCOC(=O)/C=c1\s/c(=C\c2ccccc2OC)c(=O)n1CC(=O)N1CCOCC1 | 2% (inactive) |
| COc1cc(/C=N/O)cc(Br)c1OCc1cccc(Cl)c1 | -39.5% (inactive) |
| COC(=O)C(C)Oc1ccc2c(-c3cccc([N+](=O)[O-])c3)cc(=O)oc2c1 (configuration not stated) | 28.8% (inactive) |
| CCCC(C(=O)N1CCOCC1)N1C(=O)C2C3C=CC(C3)C2C1=O (configuration not stated) | -2.2% (inactive) |

| Structure (SMILES) | inhibition |
| --- | --- |
| CN(CCc1ccccn1)S(=O)(=O)c1ccc2c3c(cccc13)C(=O)N2 | 70.5% (active) |
| CCOC(=O)C1=C(CC)Nc2ccccc2N=C1NC(=O)c1cccc(S(=O)(=O)N2CCCC2)c1 | 90.2% (active) |
| CCOC(=O)N1CCN(C(=O)C2CC(c3ccc(F)cc3)=NO2)CC1 (configuration not stated) | 8.8% (inactive) |
| CCOC(=O)C1CCCN(Cc2nc(N)nc(Nc3ccc(C)cc3)n2)C1 (configuration not stated) | 13.1% (inactive) |
| O=C(COC(=O)c1ccc(Oc2ccccc2)cc1)Nc1nnc(-c2ccccc2)o1 | 89.1% (active) |
| COc1cc(OC)cc(C(=O)Nc2ccc(-c3nc4ccccc4o3)c(O)c2)c1 | -18.6% (inactive) |
| Cn1nc([N+](=O)[O-])nc1Sc1ccc(C(C)(C)C)cc1 | 12.1% (inactive) |
| CC(C)Cn1c(CN(Cc2ccccc2)Cc2ccccc2)nc2c1c(=O)n(C)c(=O)n2C | 72.2% (active) |
| S=c1[nH]nc(CSCc2ccc(Cl)cc2Cl)n1-c1ccccc1 | 76.5% (active) |
| C[N+](C)(C)CCNC(=O)c1c(O)c2c([nH]c1=O)CCCC2 | 6.6% (inactive) |
| O=C(c1ccccc1-c1ccccc1)N1CCOCC1 | 5% (inactive) |
| FC(F)(F)c1cc(-c2ccco2)nc(NCc2ccc(Cl)cc2)n1 | 97.5% (active) |
| O=C(NCCCCCCCCCNC(=O)C(F)(F)F)C(F)(F)F | 11.2% (inactive) |
| Cc1cccc(C)c1NC(=O)c1ccc(CN2CCc3ccccc3C2)cc1 | -5.8% (inactive) |
| CS(=O)(=O)c1sc2nc(-c3ccccc3)cc(-c3ccccc3)c2c1N | 19% (inactive) |
| CC(c1ccco1)N(C(=O)COc1ccccc1[N+](=O)[O-])c1ccccn1 (configuration not stated) | 8.1% (inactive) |
| C=CCn1c(C)cc(C(=O)CN2C(=O)c3ccccc3C2=O)c1C | -61.6% (inactive) |
| NC(=O)C1(N2CCCCC2)CCN(C2CC(=O)N(Cc3ccc(N4CCCC4=O)cc3)C2=O)CC1 (configuration not stated) | 50.1% (active) |
| CCOc1ccc(N(CC(=O)NCc2ccc(OC)cc2)S(=O)(=O)c2c(C)noc2C)cc1 | 3.9% (inactive) |
| Cc1cc(C)n2nc(C(=O)NC(C)(C)C)nc2n1 | -10.2% (inactive) |
